# Where two headings read alike, the source gives them in different places.
# Tests used:
# IKBKE = settings: read-out: apparent Kd, n = 1
# NUAK1 = settings: read-out: apparent Kd, n = 1
# [1] = compound concentrations:100 nM and 1000 nM (sheet 'Lestaurtinib' of Supplementary Table 1),run:Lestaurtinib_02741_R1,Plate:MR023
# [2] = compound concentrations:100 nM and 1000 nM (sheet 'Lestaurtinib' of Supplementary Table 1),run:Lestaurtinib_02741_R3,Plate:MR023
# [3] = compound concentrations:100 nM and 1000 nM (sheet 'Lestaurtinib' of Supplementary Table 1),run:Lestaurtinib_02748_R1,Plate:MR024
# [4] = compound concentrations:100 nM and 1000 nM (sheet 'Lestaurtinib' of Supplementary Table 1),run:Lestaurtinib_02752_R1,Plate:MR025
# [5] = compound concentrations:100 nM and 1000 nM (sheet 'Lestaurtinib' of Supplementary Table 1),run:Lestaurtinib_02752_R3,Plate:MR025
# [6] = compound concentrations:100 nM and 1000 nM (sheet 'Lestaurtinib' of Supplementary Table 1),run:Lestaurtinib_02765_R1,Plate:MR026
# [7] = compound concentrations:100 nM and 1000 nM (sheet 'Lestaurtinib' of Supplementary Table 1),run:Lestaurtinib_02765_R3,Plate:MR026
# [8] = compound concentrations:100 nM and 1000 nM (sheet 'Lestaurtinib' of Supplementary Table 1),run:Lestaurtinib_02768_R2,Plate:MR028
substance,measurement,setting,value
Lestaurtinib,potency estimated from few doses,"IKBKE; compound concentrations:100 nM and 1000 nM (sheet 'Lestaurtinib' of Supplementary Table 1),run:Lestaurtinib_02724_R2,Plate:MR021",809 nM
same,potency estimated from few doses,"IKBKE; compound concentrations:100 nM and 1000 nM (sheet 'Lestaurtinib' of Supplementary Table 1),run:Lestaurtinib_02724_R3,Plate:MR021",582 nM
same,potency estimated from few doses,IKBKE; [1],782 nM
same,potency estimated from few doses,"IKBKE; compound concentrations:100 nM and 1000 nM (sheet 'Lestaurtinib' of Supplementary Table 1),run:Lestaurtinib_02741_R2,Plate:MR023",810 nM
same,potency estimated from few doses,IKBKE; [2],965 nM
same,potency estimated from few doses,IKBKE; [3],505 nM
same,potency estimated from few doses,"IKBKE; compound concentrations:100 nM and 1000 nM (sheet 'Lestaurtinib' of Supplementary Table 1),run:Lestaurtinib_02748_R3,Plate:MR024",810 nM
same,potency estimated from few doses,IKBKE; [4],783 nM
same,potency estimated from few doses,"IKBKE; compound concentrations:100 nM and 1000 nM (sheet 'Lestaurtinib' of Supplementary Table 1),run:Lestaurtinib_02752_R2,Plate:MR025",786 nM
same,potency estimated from few doses,IKBKE; [5],596 nM
same,potency estimated from few doses,IKBKE; [6],860 nM
same,potency estimated from few doses,IKBKE; [7],731 nM
same,potency estimated from few doses,"IKBKE; compound concentrations:100 nM and 1000 nM (sheet 'Lestaurtinib' of Supplementary Table 1),run:Lestaurtinib_02768_R1,Plate:MR028",686 nM
same,potency estimated from few doses,IKBKE; [8],820 nM
same,potency estimated from few doses,"IKBKE; compound concentrations:100 nM and 1000 nM (sheet 'Lestaurtinib' of Supplementary Table 1),run:Lestaurtinib_02768_R3,Plate:MR028",628 nM
same,potency estimated from few doses,"IKBKE; compound concentrations:100 nM and 1000 nM (sheet 'Lestaurtinib' of Supplementary Table 1),run:Lestaurtinib_02795_R1,Plate:MR022",874 nM
same,potency estimated from few doses,"IKBKE; compound concentrations:100 nM and 1000 nM (sheet 'Lestaurtinib' of Supplementary Table 1),run:Lestaurtinib_02795_R3,Plate:MR022",1210 nM
same,potency estimated from few doses,"IKBKE; compound concentrations:100 nM and 1000 nM (sheet 'Lestaurtinib' of Supplementary Table 1),run:Lestaurtinib_02802_R3,Plate:MR029",831 nM
same,potency estimated from few doses,"IKBKE; compound concentrations:100 nM and 1000 nM (sheet 'Lestaurtinib' of Supplementary Table 1),run:Lestaurtinib_02896_R1,Plate:MR030",749 nM
same,potency estimated from few doses,"IKBKE; compound concentrations:100 nM and 1000 nM (sheet 'Lestaurtinib' of Supplementary Table 1),run:Lestaurtinib_02896_R3,Plate:MR030",608 nM
same,potency estimated from few doses,"IKBKE; compound concentrations:100 nM and 1000 nM (sheet 'Lestaurtinib' of Supplementary Table 1),run:Lestaurtinib_03172_R2,Plate:MR031",814 nM
same,potency estimated from few doses,"IKBKE; compound concentrations:100 nM and 1000 nM (sheet 'Lestaurtinib' of Supplementary Table 1),run:Lestaurtinib_03172_R3,Plate:MR031",662 nM
same,potency estimated from few doses,"IKBKE; compound concentrations:100 nM and 1000 nM (sheet 'Lestaurtinib' of Supplementary Table 1),run:Lestaurtinib_03252_R1,Plate:MR032",804 nM
same,potency estimated from few doses,"IKBKE; compound concentrations:100 nM and 1000 nM (sheet 'Lestaurtinib' of Supplementary Table 1),run:Lestaurtinib_03260_R1,Plate:MR033",1210 nM
same,potency estimated from few doses,"IKBKE; compound concentrations:100 nM and 1000 nM (sheet 'Lestaurtinib' of Supplementary Table 1),run:Lestaurtinib_03260_R3,Plate:MR033",943 nM
same,potency estimated from few doses,"NUAK1; compound concentrations:100 nM and 1000 nM (sheet 'Lestaurtinib' of Supplementary Table 1),run:Lestaurtinib_02339_R1,Plate:MR001",94.5 nM
same,potency estimated from few doses,"NUAK1; compound concentrations:100 nM and 1000 nM (sheet 'Lestaurtinib' of Supplementary Table 1),run:Lestaurtinib_02339_R2,Plate:MR001",55.6 nM
same,potency estimated from few doses,"NUAK1; compound concentrations:100 nM and 1000 nM (sheet 'Lestaurtinib' of Supplementary Table 1),run:Lestaurtinib_02364_R2,Plate:MR002",62.3 nM
same,potency estimated from few doses,"NUAK1; compound concentrations:100 nM and 1000 nM (sheet 'Lestaurtinib' of Supplementary Table 1),run:Lestaurtinib_02364_R3,Plate:MR002",66.1 nM
same,potency estimated from few doses,"NUAK1; compound concentrations:100 nM and 1000 nM (sheet 'Lestaurtinib' of Supplementary Table 1),run:Lestaurtinib_02367_R1,Plate:MR003",51.3 nM
same,potency estimated from few doses,"NUAK1; compound concentrations:100 nM and 1000 nM (sheet 'Lestaurtinib' of Supplementary Table 1),run:Lestaurtinib_02367_R3,Plate:MR003",78 nM
same,potency estimated from few doses,"NUAK1; compound concentrations:100 nM and 1000 nM (sheet 'Lestaurtinib' of Supplementary Table 1),run:Lestaurtinib_02381_R1,Plate:MR004",85.9 nM
same,potency estimated from few doses,"NUAK1; compound concentrations:100 nM and 1000 nM (sheet 'Lestaurtinib' of Supplementary Table 1),run:Lestaurtinib_02407_R1,Plate:MR005",124 nM
same,potency estimated from few doses,"NUAK1; compound concentrations:100 nM and 1000 nM (sheet 'Lestaurtinib' of Supplementary Table 1),run:Lestaurtinib_02407_R2,Plate:MR005",200 nM
same,potency estimated from few doses,"NUAK1; compound concentrations:100 nM and 1000 nM (sheet 'Lestaurtinib' of Supplementary Table 1),run:Lestaurtinib_02422_R1,Plate:MR006",69.5 nM
same,potency estimated from few doses,"NUAK1; compound concentrations:100 nM and 1000 nM (sheet 'Lestaurtinib' of Supplementary Table 1),run:Lestaurtinib_02437_R1,Plate:MR007",89.8 nM
same,potency estimated from few doses,"NUAK1; compound concentrations:100 nM and 1000 nM (sheet 'Lestaurtinib' of Supplementary Table 1),run:Lestaurtinib_02437_R2,Plate:MR007",113 nM
same,potency estimated from few doses,"NUAK1; compound concentrations:100 nM and 1000 nM (sheet 'Lestaurtinib' of Supplementary Table 1),run:Lestaurtinib_02438_R1,Plate:MR008",94.3 nM
same,potency estimated from few doses,"NUAK1; compound concentrations:100 nM and 1000 nM (sheet 'Lestaurtinib' of Supplementary Table 1),run:Lestaurtinib_02438_R2,Plate:MR008",82.5 nM
same,potency estimated from few doses,"NUAK1; compound concentrations:100 nM and 1000 nM (sheet 'Lestaurtinib' of Supplementary Table 1),run:Lestaurtinib_02443_R2,Plate:MR009",163 nM
same,potency estimated from few doses,"NUAK1; compound concentrations:100 nM and 1000 nM (sheet 'Lestaurtinib' of Supplementary Table 1),run:Lestaurtinib_02473_R1,Plate:MR010",93 nM
same,potency estimated from few doses,"NUAK1; compound concentrations:100 nM and 1000 nM (sheet 'Lestaurtinib' of Supplementary Table 1),run:Lestaurtinib_02473_R2,Plate:MR010",56.8 nM
same,potency estimated from few doses,"NUAK1; compound concentrations:100 nM and 1000 nM (sheet 'Lestaurtinib' of Supplementary Table 1),run:Lestaurtinib_02482_R1,Plate:MR011",115 nM
same,potency estimated from few doses,"NUAK1; compound concentrations:100 nM and 1000 nM (sheet 'Lestaurtinib' of Supplementary Table 1),run:Lestaurtinib_02482_R2,Plate:MR011",74.4 nM
same,potency estimated from few doses,"NUAK1; compound concentrations:100 nM and 1000 nM (sheet 'Lestaurtinib' of Supplementary Table 1),run:Lestaurtinib_02482_R3,Plate:MR011",87.3 nM
same,potency estimated from few doses,"NUAK1; compound concentrations:100 nM and 1000 nM (sheet 'Lestaurtinib' of Supplementary Table 1),run:Lestaurtinib_02487_R1,Plate:MR012",60.4 nM
same,potency estimated from few doses,"NUAK1; compound concentrations:100 nM and 1000 nM (sheet 'Lestaurtinib' of Supplementary Table 1),run:Lestaurtinib_02487_R2,Plate:MR012",99.7 nM
same,potency estimated from few doses,"NUAK1; compound concentrations:100 nM and 1000 nM (sheet 'Lestaurtinib' of Supplementary Table 1),run:Lestaurtinib_02496_R2,Plate:MR013",81.1 nM
same,potency estimated from few doses,"NUAK1; compound concentrations:100 nM and 1000 nM (sheet 'Lestaurtinib' of Supplementary Table 1),run:Lestaurtinib_02566_R2,Plate:MR014",73 nM
same,potency estimated from few doses,"NUAK1; compound concentrations:100 nM and 1000 nM (sheet 'Lestaurtinib' of Supplementary Table 1),run:Lestaurtinib_02566_R3,Plate:MR014",85.3 nM
same,potency estimated from few doses,"NUAK1; compound concentrations:100 nM and 1000 nM (sheet 'Lestaurtinib' of Supplementary Table 1),run:Lestaurtinib_02572_R2,Plate:MR015",17.9 nM
same,potency estimated from few doses,"NUAK1; compound concentrations:100 nM and 1000 nM (sheet 'Lestaurtinib' of Supplementary Table 1),run:Lestaurtinib_02572_R3,Plate:MR015",42.5 nM
same,potency estimated from few doses,"NUAK1; compound concentrations:100 nM and 1000 nM (sheet 'Lestaurtinib' of Supplementary Table 1),run:Lestaurtinib_02577_R2,Plate:MR016",113 nM
same,potency estimated from few doses,"NUAK1; compound concentrations:100 nM and 1000 nM (sheet 'Lestaurtinib' of Supplementary Table 1),run:Lestaurtinib_02577_R3,Plate:MR016",73.6 nM
same,potency estimated from few doses,"NUAK1; compound concentrations:100 nM and 1000 nM (sheet 'Lestaurtinib' of Supplementary Table 1),run:Lestaurtinib_02584_R1,Plate:MR017",89.4 nM
same,potency estimated from few doses,"NUAK1; compound concentrations:100 nM and 1000 nM (sheet 'Lestaurtinib' of Supplementary Table 1),run:Lestaurtinib_02584_R2,Plate:MR017",66.9 nM
same,potency estimated from few doses,"NUAK1; compound concentrations:100 nM and 1000 nM (sheet 'Lestaurtinib' of Supplementary Table 1),run:Lestaurtinib_02584_R3,Plate:MR017",134 nM
same,potency estimated from few doses,"NUAK1; compound concentrations:100 nM and 1000 nM (sheet 'Lestaurtinib' of Supplementary Table 1),run:Lestaurtinib_02601_R1,Plate:MR018",142 nM
same,potency estimated from few doses,"NUAK1; compound concentrations:100 nM and 1000 nM (sheet 'Lestaurtinib' of Supplementary Table 1),run:Lestaurtinib_02606_R1,Plate:MR019",39.7 nM
same,potency estimated from few doses,"NUAK1; compound concentrations:100 nM and 1000 nM (sheet 'Lestaurtinib' of Supplementary Table 1),run:Lestaurtinib_02606_R2,Plate:MR019",58 nM
same,potency estimated from few doses,"NUAK1; compound concentrations:100 nM and 1000 nM (sheet 'Lestaurtinib' of Supplementary Table 1),run:Lestaurtinib_02606_R3,Plate:MR019",92 nM
same,potency estimated from few doses,"NUAK1; compound concentrations:100 nM and 1000 nM (sheet 'Lestaurtinib' of Supplementary Table 1),run:Lestaurtinib_02624_R2,Plate:MR020",82.2 nM
same,potency estimated from few doses,"NUAK1; compound concentrations:100 nM and 1000 nM (sheet 'Lestaurtinib' of Supplementary Table 1),run:Lestaurtinib_02624_R3,Plate:MR020",96.7 nM
same,potency estimated from few doses,"NUAK1; compound concentrations:100 nM and 1000 nM (sheet 'Lestaurtinib' of Supplementary Table 1),run:Lestaurtinib_02724_R1,Plate:MR021",59.7 nM
same,potency estimated from few doses,NUAK1; [1],165 nM
same,potency estimated from few doses,NUAK1; [2],43.7 nM
same,potency estimated from few doses,NUAK1; [3],52.3 nM
same,potency estimated from few doses,"NUAK1; compound concentrations:100 nM and 1000 nM (sheet 'Lestaurtinib' of Supplementary Table 1),run:Lestaurtinib_02748_R2,Plate:MR024",40.2 nM
same,potency estimated from few doses,NUAK1; [4],56.1 nM
same,potency estimated from few doses,NUAK1; [5],64.1 nM
same,potency estimated from few doses,NUAK1; [6],74.4 nM
same,potency estimated from few doses,NUAK1; [7],64.4 nM
same,potency estimated from few doses,"NUAK1; compound concentrations:100 nM and 1000 nM (sheet 'Lestaurtinib' of Supplementary Table 1),run:Lestaurtinib_02766_R1,Plate:MR027",97.5 nM
same,potency estimated from few doses,"NUAK1; compound concentrations:100 nM and 1000 nM (sheet 'Lestaurtinib' of Supplementary Table 1),run:Lestaurtinib_02766_R3,Plate:MR027",92.8 nM
same,potency estimated from few doses,NUAK1; [8],41.7 nM

# Source: publication PMC11062922 (Nature Chemical Biology, 2023)
